According to the OligoGym collection:

Each sequence was assayed against CHEK1 (assay: pooled miR-30 sensor sort-seq; sequence = guide strand). Conditions: shRNA.
Also: reference of the scale not given here.

Row | Sequence | sensor-assay potency score (higher = more potent)
1 | TAGCAGCACTATATTCACCAGG | -0.884
2 | TTGTTGATATAGTAACCTGATT | -1.22
3 | TTTTCTTCACTAGAAGCACTGT | 0.254
4 | TAACTGACTATTCAAAAGCATA | -1.68
5 | TTGTCTGCATCCAATTTGGTAA | -1.02
6 | TAAAGTACCACACATCTTGTTC | -0.726
7 | TTTGTCTGCATCCAATTTGGTA | -0.969
8 | TTTTCTTCCATTGATAGCCCAA | -0.419
9 | TAAAGAATCGTGTCATTCTTTT | -0.659
10 | TATCCCATAAGGAAAGACCTGT | -0.371
11 | TTTGTTGTACCATCTATCTTTT | -0.765
12 | TTAATCTTCAGGAAGTGTCTCT | 0.552
13 | TATTTTATCATCCATTTCTAAC | -1.06
14 | TTCCACAGGACCAAACATCAAC | -1.04
15 | TGATATAGTAACCTGATTCATA | -0.794
16 | TTCTTCACTAGAAGCACTGTTT | 0.0317
17 | TGTCTCTTGAACTCCAATCCAT | -0.483
18 | TTTGGTAAAGAATCGTGTCATT | -0.878

What follows are sequences tested against CHI3L1 in the same assay as above. Conditions: shRNA.

Row | Sequence | sensor-assay potency score (higher = more potent)
19 | TCTGTCAGGACTTGCATCCTCC | -0.579
20 | TAGCAGACCAGTTTGTATGCAG | 0.269
21 | TTGAGCATGCCGTAGAGCGTCA | -0.951
22 | AAATCGTAGGTCATGATGCTAA | -0.871
23 | TAGAGCGTCACATCATTCCACT | -0.926
24 | TTTGTCTCTCCGTCCAGGGTAG | -0.776
25 | TAGTCAGTGTTGCTGAATCTGT | -1.28
26 | TTCAGGTACTGCACCTTGCTTT | -0.412
27 | ATCTTGGCAATGTCATAGCTGC | -1.04
28 | ATAATTAGTATGGTCACTGTGT | -0.0223
29 | TTTCCTGGTCGTCGTATCCTAC | -0.76
30 | TTGGCAATGTCATAGCTGCTGT | -0.359
31 | TGAATCTGTCAGGACTTGCATC | -0.763
32 | TTGTATGCAGAGCAGCACTGGA | -1.21
33 | TATATTGGCAAAGCTGTAGATG | -1.02
34 | TTCATTTCCTTGATTAGGGTGG | 0.13
35 | TTTGTATGCAGAGCAGCACTGG | -1.09
36 | TATCTTGGCAATGTCATAGCTG | 0.682
37 | TTGCTTTTGACGCTTTCCTGGT | -0.698
38 | TTGGAAAATCTTTGAGACCCAA | -0.569
39 | TTGAGTGTGTTGAGCATGCCGT | -0.388
40 | TTGCATCCTCCTGACCTCGGAA | -0.718
